Experimental findings from PubChem BioAssay (Tox21) are described below.

The nature of assay [1]: qHTS assay to identify small molecule agonists of the estrogen receptor alpha (ER-alpha) signaling pathway in the presence of an antagonist - cell viability counter screen (AID 1259386).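 Note: cells exposed to compounds for 22 h at 37 °C before the viability read; nearly all actives have a fitted effect of over 30% in size.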 Note: potency is the fitted concentration of half-maximal effect. Summed up:
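VM7Luc4E2 cells (endogenous full-length ER-alpha, 4×ERE-luciferase) were held 5 days in phenol red-free medium with 10% charcoal-stripped FBS, plated, then given 10.0nM ICI-182,780 and compounds at 15 concentrations for 22hr at 37C; viability read by CellTiter-Fluor fluorescence.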
In general terms: In qHTS, concentration-response curves come from the screen itself.

Assay [2] has as its target Progesterone receptor (Homo sapiens) (UniProt P06401). In words: qHTS assay to identify small molecule agonists of the progesterone receptor (PR) signaling pathway (AID 1346784; calls by dose curve; note: nearly all actives have a fitted effect of over 30% in size; note: potency is the fitted concentration of half-maximal effect). Summed up:
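PR-UAS-bla HEK 293T cells (beta-lactamase reporter under UAS) in 2% charcoal-stripped FBS, dosed with 23 nL compound after 6 hr, incubated 16hr at 37C. LiveBLAzer B/G FRET substrate added, fluorescence read after 2 hours.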

Assay [3] in a line: qHTS assay to identify small molecule agonists of the progesterone receptor (PR) signaling pathway - cell viability counter screen (AID 1346799; calls by dose curve; note: nearly all actives have a fitted effect of over 45% in size; note: potency is the fitted concentration of half-maximal effect). Summed up: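 Counter screen in the PR-UAS-bla HEK293T wells (2% charcoal-stripped FBS, 16 h compound exposure at 37 C) after the bla read. CellTiter-Glo added, 30 min at room temperature, luminescence read as cell viability.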
Assay [4] can be described thus: qHTS assay to identify small molecule antagonists of the TGF-beta/Smad signaling pathway - cell viability counter screen (AID 1346824). Note: nearly all actives have a fitted effect of over 50% in size. Note: potency is the fitted concentration of half-maximal effect. Summed up: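 SBE-bla HEK 293T cells, incubated overnight, then compound plus 0.25 ng/mL TGF-beta1 (stock added) for 5 hr at 37 C. Viability was read in the same wells by CellTiter-Glo luminescence after 30 min at room temperature.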

Assay [5] is described as follows: qHTS assay to identify small molecule agonists of the TGF-beta/Smad signaling pathway - cell viability counter screen (AID 1346829). Note: nearly all actives have a fitted effect of over 45% in size. Note: potency is the fitted concentration of half-maximal effect. Summed up: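 Cytotoxicity counter screen: CellTiter-Glo luminescence (30 min, room temperature) measured in the SBE-bla HEK 293T reporter wells after 5 hr compound treatment at 37 C and the 2 hr substrate step.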
A short description of assay [6]: qHTS assay to identify small molecule agonists of the TGF-beta/Smad signaling pathway (AID 1346859; active = well fitted activation curve with a large enough effect in the signal ratio in the repeat runs, not every such curve was filed as active; the % refers to the signal ratio; note: series mostly up to about 77 µM). Put shortly: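 SBE-bla HEK293T cells plated overnight, then compound exposure for 5 h at 37 C. Beta-lactamase reporter read with LiveBLAzer B/G FRET substrate after 2 h at room temperature, fluorescence at 405 nm excitation, 460/530 nm emission.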
Assay [7] deals with Thyrotropin-releasing hormone receptor (Homo sapiens) (UniProt P34981). The assay can be described thus: qHTS assay to identify small molecule antagonists of the thyrotropin-releasing hormone receptor (TRHR) signaling pathway (AID 1346877; active = well fitted inhibition curve with a large enough effect in the repeat runs, not every such curve was filed as active; note: series mostly up to about 51 µM). Put shortly: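 TRHR-expressing HEK293 cells were seeded, cultured 18 h at 37 °C, then loaded with calcium dye for 2 h. Compounds were pre-incubated 5 min at room temperature before 1 nM TRH (final) was added, and kinetic fluorescence was recorded for 3 min.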
Thyrotropin-releasing hormone receptor (Homo sapiens), sequence (P34981 whole entry, looked up): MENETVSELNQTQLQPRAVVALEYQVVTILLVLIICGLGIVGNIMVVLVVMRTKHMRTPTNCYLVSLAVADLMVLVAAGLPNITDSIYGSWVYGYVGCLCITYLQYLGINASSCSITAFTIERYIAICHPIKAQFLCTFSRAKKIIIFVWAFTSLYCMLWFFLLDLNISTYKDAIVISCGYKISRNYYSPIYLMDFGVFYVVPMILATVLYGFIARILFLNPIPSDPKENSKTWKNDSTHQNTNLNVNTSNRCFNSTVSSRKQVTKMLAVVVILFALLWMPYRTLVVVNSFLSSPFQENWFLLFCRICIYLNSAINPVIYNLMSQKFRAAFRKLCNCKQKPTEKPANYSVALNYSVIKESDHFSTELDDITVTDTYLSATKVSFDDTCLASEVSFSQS

The target is the same in assay [8]. In words: qHTS assay to identify small molecule agonists of the thyrotropin-releasing hormone receptor (TRHR) signaling pathway (AID 1346891; calls by dose curve; note: series mostly up to about 58 µM). Put shortly:
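HEK293 cells expressing TRHR plated 18 h at 37 C/5% CO2, calcium dye-loaded 2 h at 37 C, then compound added (agonist mode); kinetic calcium fluorescence read 3 min at 1 s intervals; 15 concentrations in triplicate.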

Assay [9] in a line: qHTS assay to identify small molecule antagonists of the progesterone receptor (PR) signaling pathway - cell viability counter screen (AID 1346798). Note: nearly all actives have a fitted effect of over 50% in size. Note: potency is the fitted concentration of half-maximal effect. Put shortly: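 PR-UAS-bla HEK293T cells, 3,000/well in 2% charcoal-stripped FBS medium, dosed with compounds plus R5020 agonist and incubated 16 h at 37C. Viability then measured in the same wells by CellTiter-Glo luminescence after 30 min at RT.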

In assay [10] the target is Progesterone receptor (Homo sapiens) (UniProt P06401). The assay can be described thus: qHTS assay to identify small molecule antagonists of the progesterone receptor (PR) signaling pathway (AID 1346795; active = well fitted inhibition curve with a large enough effect in the signal ratio in the repeat runs, not every such curve was filed as active; the % refers to the signal ratio; note: potency is the fitted concentration of half-maximal effect). Summed up: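 PR-UAS-bla HEK293T cells with beta-lactamase reporter under UAS control, in 2% charcoal-stripped FBS, treated with compounds plus 1 nM promegestone (R5020, final) for 16 hr at 37C. Read-out: FRET beta-lactamase substrate fluorescence after 2 hr at room temperature.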
Progesterone receptor (Homo sapiens), sequence (P06401 whole entry, looked up): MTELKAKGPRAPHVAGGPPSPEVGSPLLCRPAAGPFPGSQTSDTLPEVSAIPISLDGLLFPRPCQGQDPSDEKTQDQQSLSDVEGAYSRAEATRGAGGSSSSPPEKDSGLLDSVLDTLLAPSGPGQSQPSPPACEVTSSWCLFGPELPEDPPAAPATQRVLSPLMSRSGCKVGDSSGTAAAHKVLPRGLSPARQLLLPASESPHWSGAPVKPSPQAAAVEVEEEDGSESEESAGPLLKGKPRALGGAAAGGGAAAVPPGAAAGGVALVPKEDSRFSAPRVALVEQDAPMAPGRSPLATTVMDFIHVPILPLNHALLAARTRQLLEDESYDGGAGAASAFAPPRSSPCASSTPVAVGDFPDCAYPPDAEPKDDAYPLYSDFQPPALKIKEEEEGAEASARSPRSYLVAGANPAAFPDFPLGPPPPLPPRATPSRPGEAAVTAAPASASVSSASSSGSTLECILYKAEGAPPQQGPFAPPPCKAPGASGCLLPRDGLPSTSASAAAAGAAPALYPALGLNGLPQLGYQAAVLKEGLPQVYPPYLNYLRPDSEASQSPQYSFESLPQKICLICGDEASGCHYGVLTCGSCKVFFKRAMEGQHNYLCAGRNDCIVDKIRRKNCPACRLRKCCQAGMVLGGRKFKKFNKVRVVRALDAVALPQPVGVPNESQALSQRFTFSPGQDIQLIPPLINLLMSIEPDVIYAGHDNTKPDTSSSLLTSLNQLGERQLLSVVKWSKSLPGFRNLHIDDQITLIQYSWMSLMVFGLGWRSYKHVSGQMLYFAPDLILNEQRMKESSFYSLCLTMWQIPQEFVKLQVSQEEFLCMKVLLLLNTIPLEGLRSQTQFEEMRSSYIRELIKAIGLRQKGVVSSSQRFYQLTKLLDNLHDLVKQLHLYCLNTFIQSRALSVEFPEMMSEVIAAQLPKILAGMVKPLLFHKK

Where “and” joins values, the source holds several entries; their conditions need not be identical. Equal entries are not always repeated. Inconclusive results are not listed. The source holds several records for some structures; these can differ, active in one and inactive in another. Calls of active or inactive are those of the source. Unless noted, calls come from the whole dose curve; as a rule, active = well fitted curve in the direction sought with a large enough effect in the repeat runs; inconclusive = weak or mixed curves; inactive = no such curve, though single readings can be large; an effect the other way counts as inactive or inconclusive.

As for `c1ccc2c(c1)Nc1ccccc1S2`, the Potency result in assay [1], in [3], in assay [4], in assay [5], in assay [6] and in assay [7] was “inactive” throughout. For the same compound, the Potency in [2] was 1.54 µM (active) and inactive. For the same compound, the outcome in [8] was inactive.
As for `COP(=S)(OC)SCn1nnc2ccccc2c1=O`, the Potency result in [1], in assay [2], in assay [9], in assay [3], in [4] and in assay [5] was “inactive” throughout. Also, the Potency entry in assay [6] and in [7] was “inactive” throughout. Further, the call in assay [8] was inactive.
Regarding `Cc1cccc(N=Nc2ccc(N(C)C)cc2)c1`, the Potency in assay [1] was 24.8 µM (active) and 24.3 µM (active). Moreover, the Potency result in assay [2], in assay [3], in assay [4], in assay [5], in assay [6] and in assay [7] was “inactive” throughout. Further, in assay [8], the call was inactive.
As to `CC(C)(O)C(=O)Nc1ccc([N+](=O)[O-])c(C(F)(F)F)c1`, the Potency entry in assay [1], in assay [2], in assay [9], in assay [4], in assay [5] and in assay [6] was “inactive” in each case.
In the case of `CC(C)(c1ccccc1)c1ccc(O)c(C(C)(C)c2ccccc2)c1`, the Potency in [1] is 68 µM (active); in assay [9] it was 17.1 µM (active) and 48.6 µM (active); in assay [3], 42.9 µM (active) and 27.3 µM (active); in assay [4] it was 54.4 µM (active) and 43.6 µM (active); in assay [5], 48.5 µM (active) and 43.6 µM (active). In addition, in [7], the Potency result is “inactive”. The compound was called inactive in assay [8].
As to `CCC1(c2ccc(N)cc2)CCC(=O)NC1=O` (configuration not stated), the Potency result in assay [1], in [2], in assay [10], in assay [3], in assay [4] and in [5] was “inactive” throughout. Moreover, the Potency entry in [6] and in assay [7] was “inactive” in each case. In assay [8], the compound was classed as inactive.
As to `C=CC(Cl)CCl` (configuration not stated), the Potency entry in assay [1], in assay [2], in [10], in [3], in assay [4] and in assay [5] was “inactive” in each case. Further, the Potency entry in [6] and in assay [7] was “inactive” in each case. Moreover, the compound was classed as inactive in [8].
With `CSc1nc(NC(C)C)nc(NC(C)C)n1`, the Potency entry in [1], in [2], in assay [9], in assay [3], in assay [4] and in assay [5] was “inactive” each time. Also, the Potency entry in [6] and in [7] was “inactive” in each case. Besides, the result in assay [8] was inactive.
For `CCC(=O)Nc1ccc(Cl)c(Cl)c1`, the Potency entry in [1], in assay [2], in assay [3], in assay [4], in assay [5] and in assay [6] was “inactive” in each case. For the same compound, in assay [7], the Potency entry was “inactive”. Besides, the compound was called inactive in assay [8].
Regarding `CCOP(=S)(OCC)SCSC(C)(C)C`, the Potency entry in assay [1], in [2], in [3], in assay [4], in assay [5] and in assay [6] was “inactive” each time. Further, the Potency in assay [9] was 48.6 µM (active).
Turning to `CCOP(=S)(OCC)SCn1c(=O)oc2cc(Cl)ccc21`, the Potency result in assay [1], in [2], in assay [3], in assay [4], in assay [5] and in [6] was “inactive” each time. For the same compound, in assay [7], the Potency entry was “inactive”. Besides, the compound was classed as inactive in assay [8].
On to `O=S(=O)(O)C(F)(F)C(F)(F)C(F)(F)C(F)(F)C(F)(F)C(F)(F)C(F)(F)C(F)(F)F`, for which the Potency result in [1], in [2], in assay [4], in assay [5] and in [6] was “inactive” throughout. Besides, the Potency in assay [9] was 29.2 µM (active) and 19.3 µM (active); in assay [3], 41.2 µM (active) and inactive and 17.2 µM (active).
Turning to `c1ccc(C2CO2)cc1` (configuration not stated), the Potency entry in assay [1], in assay [2], in assay [10], in [3], in [4] and in assay [5] was “inactive” in each case. Further, the Potency entry in assay [6] and in assay [7] was “inactive” throughout. Also, the result in [8] was inactive.
Turning to `CCC[CH2][Sn]([Cl])([CH2]CCC)[CH2]CCC`, the Potency in [1] was 10.9 µM (active) and 30.6 µM (active); in assay [9], 1.73 µM (active) and 3.44 µM (active); in assay [3], 1.73 µM (active) and 2.17 µM (active); in assay [4], 1.38 µM (active) and 2.19 µM (active); in assay [5] it was 1.55 µM (active) and 977 nM (active).
Take `O=[N+]([O-])c1ccc(Cl)c([N+](=O)[O-])c1`: the Potency in [1] is 31.1 µM (active) and 27.3 µM (active); in assay [10] it was 24.3 µM (active); in [9] it was 31.1 µM (active) and 27.3 µM (active); in assay [3] it was 27.7 µM (active) and 27.3 µM (active); in [4], 55.8 µM (active) and 34.7 µM (active); in assay [5], 24.5 µM (active). In addition, in assay [7], the Potency entry is “inactive”. Moreover, in assay [8], the compound was classed as inactive.
